Test results taken from PubChem BioAssay (EPA / NIEHS).
Activity calls are given as the source filed them. Rule for the calls: active = hit-call score of the fitted dose curve at least 0.9, where 1 is the maximum; inactive = score below 0.9.

Test: CCTE_Padilla_ZF_Score.Any: CCTE's 144 Hour Post-fertilization zebrafish Assay Score for Any Mortality or Malformation, Padilla Lab (AID 2284416)
Description: CCTE_Padilla_ZF_Phenotype_Score is a whole embryo, multiplexed assay using zebrafish ova exposed for 144 hours post fertilization on a 96-well plate.CCTE_Padilla_ZF_Score.Any is one of one assay component(s) measured or calculated from the CCTE_Padilla_ZF_Phenotype_Score assay. It is designed to make measurements of zebrafish development as detected with brightfield microscopy of developing zebrafish embryos.Data from the assay component CCTE_Padilla_ZF_Score.Any was analyzed into 1 assay endpoints. This assay endpoint, CCTE_Padilla_ZF_Score.Any, was analyzed in the positive analysis fitting direction relative to DMSO as the negative control and baseline of activity. Using a type of viability reporter, gain-of-signal activity can be used to understand changes in developmentals as they relate to the whole embryo. To generalize the intended target to other relatable targets, this assay endpoint is annotated to the zebrafish development intended target family, where the subfamily is embryonic morphogenesis and mortality.
Zebrafish husbandry: Wild type adult zebrafish (Danio rerio; undefined outbred stock obtained from Aquatic Research Organisms, Hampton, NH, 03842) were housed in an AAALAC-approved animal facility at 28C with a 14:10 h light: dark cycle (lights on at 08:30 h). Adult fish (2-3 females per male; density = 15-20 adults per tank) were kept in one of several 9-liter (L) flow-through colony tanks (Aquaneering Inc., San Diego, CA). All adults in a colony tank were placed in a 2 L (static) breeding tank (Aquatic Habitats, Apopka, FL) one hour prior to light onset. Typically, adults from two to three colony tanks were mated on the same day. Two hours after light onset the adults were returned to the colony tank. All embryos were gathered from each breeder tank, pooled, and placed in a 28C water bath for 2 h, followed by two washes with 0.06% bleach (v/v) in 10% Hanks' Balanced Salt Solution (13.7 mM NaCl 0.54 mM KCl, 25 uM Na2HPO4, 130 uM CaCl2 100 um MgSO4 and 420 um NaHCO3,), hereafter referred to as Hanks' solution, for 5 min in order to remove any residual bacteria or fungi. Immediately following washing, the embryos were examined, and healthy embryos were separated from dead or unfertilized eggs and moved into fresh Hanks'. Chemical exposures: Zebrafish embryos were exposed in 96-well plates. Between 6- and 8-hours post fertilization (hpf), healthy embryos (with chorions) were transferred, one embryo per well, into 96 well (0.5 mL) microtiter plates (Cell Culture-Treated, Flat-Bottom Microplate 96 well [Corning Costar, Kennebunk, ME; Cat 09-761-145]) filled with 200 uL of Hanks' solution. A random number generator was used to assign the order in which the rows of embryos were plated in 96 well plates each week. After plating, the embryos were dosed with 0.8 uL of the chemical dosing solution then immediately sealed with AlumaSeal II (Excel Scientific Inc, Victorville, CA) to prevent volatilization of the chemicals, and then placed in a leakproof secondary container. These containers were placed in an incubator maintained on a 14:10 h light: dark cycle at 26C for rearing. On 5 dpf, live larvae were gently moved out of the plate with test chemicals and into a new 96 well mesh plate (Millipore Corp., Bedford, MA) with just the Hanks' solution. Once within the mesh well plate, the animals were rinsed with 400 uL of fresh Hanks' three times, and then the plates were covered with a non-adhesive material (Microseal A, BioRad, Hercules, CA), plate lid added, and then plate sides wrapped in Parafilm (PM992, Bermis Company, Neenah, WI), and returned to the incubator. […]

Structure (SMILES) | outcome | AC50
FC(F)(F)C(F)(F)C(F)(F)C(F)(F)C(F)(F)C(F)(F)I | inactive | –
OC(O)(C(F)C(O)(O)C(F)(F)F)C(F)(F)F | – | 16.9 µM (active)
OCCC(F)(F)C(F)(F)C(F)(F)C(F)(F)F | inactive | –
FC(F)C(F)(F)COCC1CO1 (stereo not given) | – | 30.7 µM (active)
FC(F)(F)COC(OCC(F)(F)F)OCC(F)(F)F | inactive | –
O=S(=O)(O)CCC(F)(F)C(F)(F)C(F)(F)C(F)(F)C(F)(F)C(F)(F)F | inactive | –
NCC(F)(F)C(F)(F)C(F)(F)C(F)(F)F | inactive | –
C[Si](C)(C)C(F)(F)C(F)(F)C(F)(F)F | inactive | –
O=C(Cl)C(F)(F)C(F)(F)C(F)(F)C(=O)Cl | inactive | –
FC(F)=C(F)C(F)(F)C(F)(F)C(F)(F)C(F)(F)C(F)(F)C(F)(F)F | inactive | –
